Lassa entry inh = qHTS for Inhibitors of binding or entry into cells for Lassa Virus. AID 540256, 2011. Lassa virus pseudotype entry inhibition, cell reporter. hit rate 1.2% among 300,000. Potency, µM (doses to about 37.9 µM), without a hit: at the top dose activity change, negative = inhibition, most hits filed as inhibitors; calls by dose curve; tested in HEK293 cells; further: potency means the concentration at half of the fitted maximal effect; nearly all actives have a fitted effect of over 50% in size
FMDV inh = High Throughput Screening for Foot and Mouth Disease Virus Antivirals; Potency, µM (titrated, usually from 57.9 µM), for inactives: top-dose activity change, negative = inhibition, actives largely listed as inhibitors; hit rate 1.2% among 410,000; FMDV antiviral cell-based qHTS; calls by dose curve; tested in HEK293T cells; further: read-out not given here; potency means the concentration at half of the fitted maximal effect; nearly all actives have a fitted effect of over 45% in size
MARV entry inh = qHTS for inhibitors of binding or entry into cells for Marburg Virus | Marburg virus pseudotyped entry inhibition, cell reporter | Potency, µM (series often up to 37.8 µM), without a hit: top-dose activity change, negative = inhibition, actives largely listed as inhibitors | hit rate 1.8% among 300,000 | AID 540276, 2011; calls by dose curve; tested in HEK293 cells; further: potency means the concentration at half of the fitted maximal effect
HCV inhibitor = qHTS Assay for Inhibitors of Hepatitis C Virus (HCV); Potency, µM (titrated, usually from 41.8 µM), inactives show at the highest dose activity change, negative = inhibition, actives largely listed as inhibitors; AID 651820, 2012; hit rate 3.4% among 340,000; Huh7.5.1 HCVcc-Cre infection, luciferase reporter, 44 h; active means well fitted inhibition curve with a large enough effect; inconclusive means small, poorly fitted or top-dose-only effect, or another doubt; inactive means no such curve, though single readings can be large or run the other way; further: potency means the concentration at half of the fitted maximal effect
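Antiviral activity was scored by luciferase reporter output from cells infected with HCVcc-Cre (~0.5 moi) in presence of compound, 44 h infection period, cells seeded 1,000/well 4 h prior.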
HCMV antiviral = qHTS Assay for inhibitors of the human cytomegalovirus (HCMV). HFF cells, HCMV-luciferase reporter, 72 h; active compounds read low. activity change, negative = inhibition, % at 57.5 µM. hit rate 4.5% among 410,000. AID 1259415, 2018; in the data active means activity change below about -60%; inconclusive means no clear call, values can overlap the other calls; inactive means above about -39%
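Screen run at 2 compound doses on HFFs infected with reporter HCMV, MOI 1 PFU/cell. Luciferase activity from cell lysates at 72 h post infection gave inhibition relative to buffer-only and Salinomycin wells.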
The depositor's hits bear a star; [ ] = another dose, or the depositor's remark. A selection: hits, their analogues and other compounds. The true share with any hit is near 7.9%. On the % scale 0 is the no-effect control and ±100 the full control effect.

CCS(=O)(=O)N1CC2(C1)CN(S(=O)(=O)c1ccc(C)cc1)[C@@H](CO)c1[nH]c3cc(OC)ccc3c12 was read as HCMV antiviral 3.
`Oc1cccc(/C=N/N=C/c2cccc(O)c2O)c1O` gave Lassa entry inh 11µM*, FMDV inh -87%, MARV entry inh inconclusive, HCV inhibitor -7% and HCMV antiviral -11.
For Cc1ccc(NC(=O)C2CCN(S(=O)(=O)c3ccc4c(c3)NC(=O)C(C)S4)CC2)c(Cl)c1 (configuration not stated) the results were FMDV inh 18µM*, HCV inhibitor 11µM* and HCMV antiviral 0.
Nc1c(C(=O)Nc2nc3ccccc3s2)sc2nc(-c3cccs3)ccc12 was read as Lassa entry inh 6.5µM*, FMDV inh -104%, MARV entry inh 5.8µM* and HCV inhibitor inconclusive.
Screening CN(C)C(=O)CSc1nc2ccc(N3C(=O)c4ccccc4C3=O)cc2s1 returned FMDV inh 1%, HCV inhibitor -17% and HCMV antiviral -65*.
CC(=O)c1c(C)[nH]c(C(=O)CN2CCN(S(=O)(=O)c3ccccc3F)CC2)c1C was read as Lassa entry inh inconclusive, FMDV inh 18µM*, MARV entry inh inconclusive, HCV inhibitor 3% and HCMV antiviral inconclusive.
Screening O=[N+]([O-])c1ccc(N=Nc2ccc(O)cc2O)cc1 returned Lassa entry inh 10µM*, FMDV inh 10%, MARV entry inh inconclusive, HCV inhibitor inconclusive and HCMV antiviral -99*.
`CSc1ccc(CNC(=O)Cn2c(-c3cccs3)cc3cc(F)ccc32)cc1` gave Lassa entry inh -9%[46.1 µM], FMDV inh -16% and HCMV antiviral -33.
O=C(CNc1cc(S(=O)(=O)N2CCCC2)ccc1OCC(F)(F)F)Nc1ccc(SC(F)F)cc1 was read as Lassa entry inh 18µM*, FMDV inh -24%, MARV entry inh 8.2µM*, HCV inhibitor inconclusive and HCMV antiviral -63*.
Screening CC1(C)OC(=O)C=C(CC2NS(=O)(=O)OC3CCCCC23)O1 (configuration not stated) returned FMDV inh -8%, HCV inhibitor 2.5µM* and HCMV antiviral -3.
Screening COc1cccc(/C=N/Nc2nc3ccccc3n3cnnc23)c1O returned Lassa entry inh inconclusive, FMDV inh 5%, MARV entry inh 8.9µM*, HCV inhibitor inconclusive and HCMV antiviral -103*.
For O=C(NCc1ccc2[nH]c3c(c2c1)CCCC3)c1ccc(S(=O)(=O)N2CCCCC2)cc1 the results were Lassa entry inh -18%, FMDV inh inconclusive, MARV entry inh -21%, HCV inhibitor inconclusive and HCMV antiviral -78*.
For COc1ccc(C(=O)C2CCCN(Cc3cccn3-c3ccc(Cl)cn3)C2)c(OC)c1 (configuration not stated) the results were Lassa entry inh inconclusive, FMDV inh 20µM*, MARV entry inh inconclusive, HCV inhibitor 8.9µM* and HCMV antiviral inconclusive.
`Cc1nc(Cc2nnc(SCC(=O)N3c4ccccc4NC(=O)C3(C)C)o2)cs1` gave FMDV inh -25% and HCMV antiviral 14.
`COC(=O)C(c1ccc(Br)cc1)(c1cn(C)c2ccccc12)C(Nc1ccccc1)c1ccccc1` (configuration not stated) gave HCMV antiviral -79*.
COc1ccc2[nH]c3c(NCCC4=CCCCC4)ncnc3c2c1 was read as Lassa entry inh inconclusive, FMDV inh -61%, MARV entry inh 10µM*, HCV inhibitor 2.8µM* and HCMV antiviral -89*.
For CC(C)=CCc1c(O)cc2c(c1O)C(=O)CC(c1ccc(O)cc1)O2 (configuration not stated) the results were FMDV inh -19%, HCV inhibitor inconclusive and HCMV antiviral 17.
c1ccc2c(OCCCCN3CCOCC3)cccc2c1 was read as Lassa entry inh -1%, FMDV inh -8%, MARV entry inh 12%, HCV inhibitor -8% and HCMV antiviral -30.
Cc1ccc(OCCCC(=O)N(C)CC(=O)Nc2c(C)cccc2C)cc1 was read as FMDV inh -15% and HCMV antiviral inconclusive.
Screening Cc1ccc(NC(=O)COc2coc(CN3CCc4ccccc43)cc2=O)c(C)c1 returned Lassa entry inh -29%, FMDV inh -6%, MARV entry inh -15%, HCV inhibitor inconclusive and HCMV antiviral 10.
Cc1ccc(C(=O)NC2CCCCC2)cc1-c1ccc(C(=O)NCC2CC2)cc1 was read as Lassa entry inh 1.4µM*.
COc1cccc(C(=O)Nc2nnc(-c3ccccc3)s2)c1 was read as Lassa entry inh inconclusive, FMDV inh 16%, MARV entry inh -18%[46.1 µM], HCV inhibitor 7% and HCMV antiviral 180.
Screening CCCSc1ccc(C(=O)Nc2ccc(F)cc2F)cn1 returned Lassa entry inh -5%[46.1 µM], FMDV inh 18%, MARV entry inh inconclusive, HCV inhibitor -13% and HCMV antiviral -62*.
For N#Cc1cccc(-c2nc(N3CCNCC3)c3ccccc3n2)c1 the results were FMDV inh -4%.
Cc1ccc(S(=O)(=O)Cc2ccc(C(=O)NCc3cccs3)o2)cc1 was read as Lassa entry inh inconclusive, FMDV inh -5%, MARV entry inh -5%[46.1 µM], HCV inhibitor -11% and HCMV antiviral 44.
`CC1(C)Cc2c(C#N)c(N3CCN(C(=O)c4ccco4)CC3)nc(Cc3ccccc3)c2CO1` gave Lassa entry inh -30%, FMDV inh 40µM*, MARV entry inh inconclusive, HCV inhibitor -15% and HCMV antiviral -36.
Screening Cc1ccc(NC(=O)/C=C/c2ccco2)nc1 returned Lassa entry inh inconclusive, FMDV inh 0%, MARV entry inh 7.1µM*, HCV inhibitor 6% and HCMV antiviral -63*.
For O=C(N/N=C/c1ccco1)c1cc(-c2cccc3ccccc23)n[nH]1 the results were Lassa entry inh -16%, FMDV inh 0%, MARV entry inh 2%, HCV inhibitor 0% and HCMV antiviral 89.
Cc1nc2nc(C(F)(F)F)[nH]n2c(=O)c1Cc1ccccc1 was read as Lassa entry inh 4%[46.1 µM], FMDV inh -7% and HCMV antiviral 2.
CN(C)C(=O)/N=N/C(=O)N(C)C was read as Lassa entry inh 20% and MARV entry inh -15%.
COC(C[C@@H](O)CC(=O)COCc1ccccc1)OC was read as FMDV inh -11%, HCV inhibitor 2.8µM* and HCMV antiviral 4.

Compound activity as filed in PubChem.
